Here are results for 88 compounds from PubChem BioAssay AID1956 (SRMLSC, 2009).

The structures appear in SMILES notation. Among all 220,000 compounds or so, about 10 (0.005%) were called active. No stated cut-off is given here; in the data, active means maximum fold increase above about 1.5; inconclusive means no clear call, values can overlap the other calls; inactive means below that; tested in PC3 cells. Only a sample is shown.

The experiment can be described thus: compounds boosting herpes simplex virus growth – fold increase, host cell viability (AID 1956). The note with it: HSV replication augmentation in cells; fold increase: measured here: primary screen fold increase 10 uM, at 10 µM, stronger effect = higher value; maximum fold increase: at 0.098 µM, stronger effect = higher value; viability: measured here: host cell viability series, at 25 µM, stronger effect = lower value.
For `COc1ccc(C#Cc2c(-c3ccc(OC)cc3)oc3ccc(-c4ccc5c(c4)OCO5)cc23)cc1`, the fold increase came to 0.99 and the call was inactive.
As for `Cc1nc(-c2ccccc2)sc1C1(C)CC(c2cccnc2)=NO1` (configuration not stated), the fold increase worked out at 0.85 and the compound was called inactive.
On to `COC(=O)c1sccc1NN1C(=O)c2ccccc2C1=O`, for which the fold increase amounted to 1.18 and the compound was called inactive.
Regarding `COCCN1C2=C(COC(C)(C)C2)C(=S)NC1c1ccccc1` (configuration not stated), the fold increase was found to be 0.95 and the result was inactive.
Consider `O=C1N[C@@H](Cc2ccccc2)C(=O)N2[C@@H]3N(S(=O)(=O)c4ccc(F)cc4)c4ccccc4[C@]3(Br)C[C@@H]12`, for which the fold increase was determined as 0.86 and the result was inactive.
Taken in the same sequence, the figures for `CCOC(=O)C[C@H]1c2ccc(C(F)(F)F)cc2S(=O)(=O)N1c1ccccc1` were 0.88 and “inactive”.
As to `Cc1ccc(S(=O)(=O)N(C)C)cc1NC(=O)c1n[nH]c(=O)c2ccccc12`, the fold increase was found to be 0.73 and the compound was classed as inactive.
Taken in the same sequence, the figures for `O=C(NCc1ccccc1)c1ccc(S(=O)(=O)Nc2cccc(C(F)(F)F)c2)cc1` were 0.83 and “inactive”.
On to `O=C1CC(Cc2ccc(Cl)cc2)C(=O)N1c1cc(Cl)ccn1` (configuration not stated), for which the fold increase is 1.23 and the outcome was inactive.
Taken in the same sequence, the figures for `O=C(O)C(F)(F)C(NCc1ccccc1)c1ccccc1` (configuration not stated) were 0.84 and “inactive”.
Consider `CCN(CC)CCNCC(=O)Nc1ccc(Oc2ccccc2)cc1`, for which the fold increase was 0.94 and the call was inactive.
Regarding `NS(=O)(=O)c1ccc(NC2=CC(c3ccc(F)cc3)N(c3ccc(S(N)(=O)=O)cc3)C2=O)cc1` (configuration not stated), the fold increase is 1.05 and the compound was classed as inactive.
`CC(C)(C)c1ccc(/C=C2\Oc3c(ccc(O)c3CN3CCN(CCO)CC3)C2=O)cc1`: the fold increase turned out to be 1.25 and the compound was called inactive.
`COc1ccc(CNC(=O)C2CC(c3ccc(C(F)(F)F)cc3)=NO2)cc1` (configuration not stated): the fold increase turned out to be 0.93 and the result was inactive.
Regarding `CCN(CC)c1ccc(NC(=O)C2CCC(CNc3c(N4CCCC4)c(=O)c3=O)CC2)c(C)c1` (configuration not stated), the fold increase was found to be 1 and the compound was classed as inactive.
On the same counts, the results for `COc1ccc(CCN2C(=O)N(c3ccc(OC)cc3)C(=O)C2CC(=O)Nc2ccc(OC)cc2)cc1` (configuration not stated) are 0.88 and “inactive”.
Take `COC(=O)c1ccc(C(NC(=O)OCc2ccccc2)/C(F)=C/[C@@H](C)C(=O)O)cc1` (some centres not stated): the fold increase turned out to be 0.86 and the result was inactive.
As for `COC(=O)c1c(C)cc(O)c(C)c1O`, the fold increase stood at 0.79 and the result was inactive.
Regarding `O=C1CC2(CCCC2)Oc2ccc(Cl)cc21`, the fold increase amounted to 0.69 and the compound was called inactive.
In the case of `CC(C)Oc1ccc(CCC(=O)NNC(=S)NCc2ccccc2)cc1`, the fold increase is 1.13 and the result was inactive.
As for `CC(=O)N[C@H]1[C@H]([C@H](O)[C@H](O)CO)OC(C(=O)O)=C[C@@H]1O`, the fold increase was found to be 0.87 and the call was inactive.
For `CC(CO)(CO)NC(=O)c1ccc(=O)[nH]n1`, the fold increase was determined as 0.94 and the compound was classed as inactive.
In the case of `COC(C[C@@H](O)C[C@H](O)[C@H](C)OCc1ccccc1)OC`, the fold increase was 0.91 and the call was inactive.
On the same counts, the results for `COC(C[C@@H]1O[C@@H]1C(=O)[C@@H](C)OCc1ccccc1)OC` are 0.81 and “inactive”.
On the same counts, the results for `COc1ccc(NC(=O)CSc2ncnc3[nH]ncc23)cc1` are 1.02 and “inactive”.
Taken in the same sequence, the figures for `CCOC(=O)c1ccc(NC(=O)c2c(NCc3ccccc3)[nH]c(=O)[nH]c2=O)cc1` were 0.87 and “inactive”.
Consider `O=C(NC(=O)N1CCSCC1)c1c(Cl)cccc1Cl`, for which the fold increase was determined as 1 and the compound was classed as inactive.
With `CNC(C)C#Cc1ccc2sc3cc(OC)c(OC)cc3c(=O)c2c1` (configuration not stated), the fold increase was 0.67 and the compound was called inactive.
Taken in the same sequence, the figures for `O=C(O)/C=C/c1ccc2c(c1)OCCO2` were 0.95 and “inactive”.
Taken in the same sequence, the figures for `C[C@H](NC(=O)c1nc[nH]c1C(=O)N[C@@H](C)C(=O)OC(C)(C)C)C(=O)OC(C)(C)C` were 0.88 and “inactive”.
As for `CNC(=S)NNC(=O)c1ccc(N(C)C)cc1`, the fold increase is 1.02 and the compound was classed as inactive.
Take `COc1ccc(CNC(=O)[C@@H]2CC=C[C@@H]3CCN(C4CC4)C(=O)[C@@H]32)cc1`: the fold increase was determined as 0.88 and the call was inactive.
`CN=C1C=C/C(=N/N=c2\ccn(O)cc2C)C=C1C`: the fold increase was found to be 1.05 and the compound was classed as inactive.
In the case of `Cc1ccccc1Nc1c(-c2ccccc2)nc2ncccn12`, the fold increase was 1.06 and the call was inactive.
Take `O=C1CCCC(O)=C1N=Nc1ccc(S(=O)(=O)N2CCOCC2)cc1`: the fold increase came to 0.97 and the compound was called inactive.
Taken in the same sequence, the figures for `COC(C[C@@H]1O[C@@H]1C(=O)[C@H](C)OCc1ccccc1)OC` were 0.81 and “inactive”.
Consider `O=c1[nH]c(CSc2ccccc2)nc2c1oc1ccccc12`, for which the fold increase turned out to be 1.16 and the call was inactive.
For the compound `CCOC(=O)C1=NN(c2ccc(Cl)cc2)/C(=C/C2=NCCc3cc(OC)c(OC)cc32)S1`, the fold increase was 1.18 and the outcome was inactive.
Turning to `CCn1c2ccccc2c2cc(NC(=O)Nc3ccc([N+](=O)[O-])cc3C)ccc21`, the fold increase came to 0.73 and the compound was called inactive.
On the same counts, the results for `Cc1ccc(NC(=O)c2nc[nH]c2C(=O)N[C@@H](CCCCNC(=O)OC(C)(C)C)C(=O)OC(C)(C)C)cc1` are 0.74 and “inactive”.
Consider `C/C=C/C(=O)Nc1ccc(N2CCN(c3ccc(C(F)(F)F)cn3)CC2)nc1`, for which the fold increase was found to be 0.88 and the compound was called inactive.
In the case of `CCC(=O)Nc1cccc(C2=NOC3(C2)C[C@@H](C(N)=O)N(C(=O)c2cc([N+](=O)[O-])cc([N+](=O)[O-])c2C)C3)c1` (some centres not stated), the fold increase was 1.3 and the compound was classed as inactive.
Turning to `CCCC[C@@H]1CN=C(N)N1CCCC`, the fold increase stood at 1.05 and the outcome was inactive.
Taken in the same sequence, the figures for `COC(C/C=C/C(=O)[C@@H](C)OCc1ccccc1)OC` were 0.77 and “inactive”.
In the case of `Cn1ccnc1-c1nnn(-c2ccc(F)cc2)n1`, the fold increase turned out to be 1.06 and the compound was called inactive.
Taken in the same sequence, the figures for `CCOC(=O)c1cccc(NC(=O)c2ccc(F)cc2F)c1` were 0.77 and “inactive”.
Turning to `O=C(N/N=C/c1ccccn1)c1cccnc1`, the fold increase came to 1.05 and the compound was classed as inactive.
Turning to `COC(=O)C1=C[C@@H](C(=O)OC)[C@@H]2C3=C(C(=O)[C@]2(C)NC(=O)c2ccccc2)[C@H](C)n2c(=O)n(C)c(=O)n2[C@@H]3C1`, the fold increase turned out to be 0.77 and the call was inactive.
Taken in the same sequence, the figures for `C#CCOCCOCCOCCNc1nc(N2CCN(C(=O)C([C@@H](C)CC)n3cc(C(N)COC(=O)C(F)(F)F)nn3)CC2)nc(N2CCN(C(=O)[C@H](CCCCN)n3cc(C(N)CC(C)C)nn3)CC2)n1` (some centres not stated) were 0.79 and “inactive”.
For `C=C(C)COc1ccc(-c2nc(N)ncc2-c2ccccc2OC)c(O)c1`, the fold increase is 0.94 and the call was inactive.
Regarding `COCCN(C(=S)Nc1cccc(Cl)c1C)C(C)c1ccco1` (configuration not stated), the fold increase is 1.01 and the outcome was inactive.
Turning to `Cc1cccc(Nc2nc(NCCO)nc(N3CCCC3)n2)c1`, the fold increase is 0.73 and the result was inactive.
As to `Cc1nnc(Nc2ccccc2F)s1`, the fold increase is 0.86 and the result was inactive.
Turning to `CC1(C)C2CC[C@]3(C)C(CC=C4[C@@H]5C[C@@](C)(CO)CC[C@]5(C(=O)O)CC[C@]43C)[C@@]2(C)CC[C@@H]1O` (some centres not stated), the fold increase amounted to 1.01 and the compound was classed as inactive.
`C=C(C)CNC(=S)Nc1ccc(S(=O)(=O)Nc2cnc3ccccc3n2)cc1`: the fold increase was 0.94 and the compound was classed as inactive.
`CCOC(=O)c1nnn2c1nc(N1CCN(c3ccccc3)CC1)c1ccccc12`: the fold increase was 1.01 and the call was inactive.
On to `CC1=C(N2CCN(c3ncccn3)CC2)CCC1=O`, for which the fold increase was found to be 1.12 and the result was inactive.
Take `N#CCc1c(C#N)c(N)nc(N2CCCC2)c1C#N`: the fold increase was determined as 0.85 and the result was inactive.
Consider `COc1ccc(-c2nc3c(s2)CCc2onc(-c4ccc(Br)cc4)c2-3)cc1`, for which the fold increase is 0.69 and the result was inactive.
The viability is a read-out of living cells in per cent, often relative to untreated cells. As for `C=CCSC(CC)(CC)C(N)=O`, the fold increase was found to be 1.35, the maximum fold increase was 1.19 (inactive) and the viability was 104%.
For the compound `COCOc1cc(O)c(C(=O)/C=C/c2ccc(OCOC)c(OCOC)c2)c(OCOC)c1`, the fold increase came out at 0.92 and the result was inactive.
As for `O=C(NC1CCN(Cc2ccccc2)CC1)c1ccc(Oc2cc(Cl)cc(Cl)c2)o1`, the fold increase was determined as 0.88 and the result was inactive.
Taken in the same sequence, the figures for `CN(C)/C=C(/C(=O)c1ccc(Cl)c(Cl)c1)c1nnnn1-c1ccccc1` were 1.22 and “inactive”.
Consider `COc1ccc2nc(NC(=O)NC3CCCCC3)sc2c1`, for which the fold increase came to 0.94 and the compound was called inactive.
In the case of `C=CCOC(=O)C1=C[C@H](c2ccc(Br)cc2)C[C@H](OCCCCO)O1`, the fold increase came to 0.91 and the call was inactive.
Take `O=C(CCl)Nc1ccc(Sc2ccc(NC(=O)CCl)cc2)cc1`: the fold increase stood at 0.77 and the compound was classed as inactive.
Regarding `CC(C)c1ccc(NC(=S)NC2CC3C=CC2C3)cc1` (configuration not stated), the fold increase was 0.94 and the outcome was inactive.
With `CCCNc1c(N)c(=O)c1=O`, the fold increase worked out at 0.92 and the compound was classed as inactive.
Regarding `CCCc1ccc(C(=O)[C@@H]2[C@@H](C(C)=O)N3c4ccc(F)cc4C=C[C@@H]3[C@@]23C(=O)Nc2ccccc23)cc1`, the fold increase was 1 and the result was inactive.
On to `Nc1c(N(CCO)C(=O)C2CCCCC2)c(=O)[nH]c(=O)n1Cc1ccccc1`, for which the fold increase was 0.95 and the result was inactive.
As to `CC1CC(=O)Nc2ccccc2N1S(=O)(=O)c1cccs1` (configuration not stated), the fold increase is 1.03 and the call was inactive.
For `C=C1CCN([C@@H](Cc2ccccc2)C(=O)N2CCOCC2)S(=O)(=O)c2ccccc21`, the fold increase is 0.89 and the result was inactive.
In the case of `CC1CC(NC(=O)/C(C#N)=C/c2ccc[nH]2)CC(C)(C)C1` (configuration not stated), the fold increase worked out at 0.99 and the compound was called inactive.
Regarding `Cc1nn2c(NCCN(C)C)c3c(nc2c1-c1ccccc1)CCC3`, the fold increase amounted to 0.77 and the outcome was inactive.
Taken in the same sequence, the figures for `COc1ccccc1C1=CC(=O)CCC1` were 0.81 and “inactive”.
Regarding `COCCCn1c(-c2cccs2)nc2nc3ccccc3nc21`, the fold increase worked out at 0.9 and the call was inactive.
For the compound `O=C(CCNc1n[nH]c(=O)[nH]c1=O)N/N=C\c1ccc(Br)cc1`, the fold increase was determined as 1 and the result was inactive.
Regarding `CC1(C)CC(CNCCC(c2ccc(F)cc2)c2ccco2)CCO1` (configuration not stated), the fold increase was found to be 0.96 and the compound was called inactive.
For `COc1ccc(CCn2c(NN=C3CCCC3)nc3c2c(=O)[nH]c(=O)n3C)cc1`, the fold increase is 0.93 and the outcome was inactive.
On to `CSC1=NC2(C)CCCCC2C12C=CC(=O)C=C2` (configuration not stated), for which the fold increase was determined as 0.88 and the compound was classed as inactive.
As for `CCOC(=O)c1ccccc1NC(=O)c1c(N)n(C)c(=O)[nH]c1=O`, the fold increase turned out to be 0.6 and the call was inactive.
Turning to `Cc1ccc(-c2csc(NCCc3nc4cc(Cl)c(Cl)cc4n3CCOCCO)n2)cc1`, the fold increase was determined as 0.88 and the compound was called inactive.
In the case of `CN(C)S(=O)(=O)c1ccc(NC(=O)COC(=O)Cn2[nH]c(=O)c3ccccc3c2=O)cc1`, the fold increase stood at 0.93 and the result was inactive.
Take `Nc1nc(Nc2ccccc2)nc(NCCO)c1[N+](=O)[O-]`: the fold increase was found to be 0.82 and the result was inactive.
On the same counts, the results for `C=CCSc1nnc2c(n1)-c1cccc3cccc-2c13` are 0.7 and “inactive”.
On to `O=C1N[C@H](Cc2ccccc2)C(=O)N[C@H]1Cc1cn(S(=O)(=O)c2ccccc2)c2ccccc12`, for which the fold increase was 0.74 and the compound was called inactive.
Taken in the same sequence, the figures for `O=C(COc1ccccc1[N+](=O)[O-])N/N=C/c1ccc[nH]1` were 1 and “inactive”.
`Cc1ccc(N2C(=O)CC(Nc3cccc4ccccc34)C2=O)cc1` (configuration not stated): the fold increase came out at 0.96 and the compound was classed as inactive.
